This is an account of results in PubChem BioAssay (NCATS).

A number with no mark means an inactive call. Records with an inconclusive call do not appear. Calls of active or inactive are those of the source. Calls come from the whole dose curve; as a rule, active = well fitted curve in the direction sought with a large enough effect; inconclusive = small, poorly fitted or top-dose-only effect, or another doubt; inactive = no such curve, though single readings can be large; an effect the other way counts as inactive or inconclusive.

In experiment [1] the target is Glutathione peroxidase 1 (Homo sapiens) (UniProt P07203). The experiment is described as follows: Primary qHTS Assay for Inhibitors of Recombinant Selenoprotein Glutathione Peroxidase 1 (GPX1) (AID 1845191). For activity, negative = inhibition: % is set by controls: 0 for no effect and ±100 for the full control effect. Note: nearly all actives have a fitted effect of over 65% in size. In a few lines: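 GR-coupled readout: NADPH consumption tracked by fluorescence, ex 340/em 450 nm, at t=0 and after 15 min at RT. Final mix 10 nM GPX1, 1 mM GSH, 0.5 mM CHP, 0.5 mM NADPH, 100 nM GR, 0.01% BSA, following 30 min enzyme–compound preincubation.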
Background: Quantitative high-throughput screening tests each substance at several concentrations.

In experiment [2] the target is Phospholipid hydroperoxide glutathione peroxidase GPX4 (Homo sapiens) (UniProt P36969). The experiment is described as follows: Primary qHTS Assay for Inhibitors of Recombinant Selenoprotein Glutathione Peroxidase 4 (GPX4) (AID 1845192). Note: nearly all actives have a fitted effect of over 65% in size. In a few lines: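 Steps: GPX4 plus compound, 30 min RT; add GR/GSH/NADPH master mix; start with cumene hydroperoxide; read 340/450 nm fluorescence at 0 and 15 min. Finals were 200 nM GPX4, 1 mM GSH, 0.5 mM CHP, 0.5 mM NADPH, 100 nM GR.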

The target in experiment [3] is Luciferin 4-monooxygenase (Photinus pyralis) (UniProt P08659). The experiment is described as follows: Primary firefly luciferase (FLuc) qHTS assay for identification of artifact compounds. (AID 1845220). Note: nearly all actives have a fitted effect of over 60% in size. In a few lines:
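D-luciferin and ATP (10 uM each, final) in Tris acetate buffer pH 7.6 were incubated with compounds for 15 min at room temperature. The reaction was started with 10 nM Photinus pyralis luciferase and luminescence read after 5 min. Percent inhibition was fitted to a 4-parameter Hill equation.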

For experiment [4], the system named is Nanoluciferase (engineered Oplophorus gracilirostris luciferase). The experiment in a line: Primary Nanoluciferase (NLuc) qHTS assay for identification of artifact compounds. (AID 1845222).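 Note: series mostly up to about 54 µM; 0% = DMSO and -100% = no enzyme.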 A digest of the protocol:
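Diluted conditioned medium from NLuc-expressing S16 cells treated with compounds for 15 min at room temperature, then Nano-Glo substrate added; luminescence read after 5 min. Percent inhibition versus no-enzyme and DMSO controls fitted to 4-parameter Hill equation.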

Experiment [5] is described as follows: Primary redox qHTS assay for identification of artifact compounds. (AID 1845223).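 Note: 0% = DMSO and 100% = reference compound.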 A digest of the protocol: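 Redox-cycling detection via DTT (250 uM final) oxidation coupled to Amplex Red (25 uM)/HRP (250 mU/mL) in HBSS. 15 min preincubation plus 30 min after DTT, room temperature. Ex/Em 525/598 nm; 4-parameter Hill fit against DMSO and 10 uM DA3003.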
A short description of experiment [6]: Primary fluorescence-based thiol-reactive (MSTI) qHTS assay for identification of artifact compounds. (AID 1845221). Note: nearly all actives have a fitted effect of over 65% in size. Note: potency is the fitted concentration of half-maximal effect. A digest of the protocol: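 MSTI probe at 4 uM final in 2% DMSO/PBS pH 7.4; compounds, 1 h at room temperature in dark. Fluorescence Ex/Em 525/598 nm, normalised to Acetyl-MSTI and MSTI, fitted to 4-parameter Hill.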

Phospholipid hydroperoxide glutathione peroxidase GPX4 (Homo sapiens), sequence (P36969 whole entry, looked up): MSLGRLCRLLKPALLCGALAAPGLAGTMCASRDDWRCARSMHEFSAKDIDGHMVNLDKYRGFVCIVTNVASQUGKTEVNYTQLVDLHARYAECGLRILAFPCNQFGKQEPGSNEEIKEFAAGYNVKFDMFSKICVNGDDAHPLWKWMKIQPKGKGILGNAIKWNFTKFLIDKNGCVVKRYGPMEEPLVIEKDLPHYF
Glutathione peroxidase 1 (Homo sapiens), sequence (P07203 whole entry, looked up): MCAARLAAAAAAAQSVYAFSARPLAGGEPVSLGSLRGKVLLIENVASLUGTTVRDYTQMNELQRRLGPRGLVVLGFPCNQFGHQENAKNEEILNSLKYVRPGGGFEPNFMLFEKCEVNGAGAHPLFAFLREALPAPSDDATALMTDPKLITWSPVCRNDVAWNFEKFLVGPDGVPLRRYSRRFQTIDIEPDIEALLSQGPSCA

`CC1C(=O)CC2C3C(O)CC(C(=O)O)C12CC3(C)C` (centres undefined): the Potency result in experiment [1], in experiment [2], in experiment [3], in experiment [4] and in experiment [5] was “inactive” each time.
Take `COc1cc(COC2OC(CO)C(O)C(O)C2O)cc(OC)c1O` (centres undefined): the Potency result in experiment [1], in experiment [2], in experiment [3], in experiment [4] and in experiment [5] was “inactive” in each case.
Turning to `C[C@H]1[C@H](C)CC[C@]2(C(=O)O[C@@H]3O[C@H](CO)[C@@H](O)[C@H](O)[C@H]3O)CC[C@]3(C(=O)O)C(=CCC4[C@@]5(C)CC[C@H](O[C@@H]6O[C@H](CO)[C@@H](O)[C@H](O)[C@H]6O)C(C)(C)C5CC[C@]43C)[C@H]12` (some centres undefined), the Potency entry in experiment [1] and in experiment [2] was “inactive” each time. Also, the outcome in experiment [3] was “inactive [at 11.6 µM]”. The activity, negative = inhibition in experiment [4] is -1.27% [at 11.6 µM]. The redox activity (% of DA3003) in experiment [5] is 2.24% [at 11.5 µM].
For `CC1(C)CCC(C)(C)c2cc([C@@H](O)C(=O)Nc3ccc(C(=O)O)cc3F)ccc21`, the Potency result in experiment [1], in experiment [2], in experiment [3], in experiment [4] and in experiment [5] was “inactive” throughout.
Regarding `C[C@@H]1O[C@@H](O[C@H]2[C@H](OC(C#N)c3ccc(O)cc3)O[C@H](CO)[C@@H](O)[C@@H]2O)[C@H](O)[C@H](O)[C@H]1O` (some centres undefined), the Potency entry in experiment [1], in experiment [2], in experiment [3], in experiment [4] and in experiment [5] was “inactive” in each case.
As to `COC(=O)C1=CO[C@@H](O[C@@H]2O[C@H](CO)[C@@H](O)[C@H](O)[C@H]2O)[C@@H]2[C@@H](C(=O)OC)[C@@H](O)C(O)[C@H]12` (some centres undefined), the Potency entry in experiment [1], in experiment [2], in experiment [3], in experiment [4] and in experiment [5] was “inactive” throughout.
Turning to `OC[C@H]1O[C@@H](n2cnc3c2NC=NC[C@H]3O)C[C@@H]1O`, the Potency result in experiment [1], in experiment [2], in experiment [3], in experiment [4] and in experiment [5] was “inactive” each time.
Regarding `CC1(C)CCC[C@@]2(C)[C@H]1[C@H](O)C=C1COC(=O)[C@@]12O`, the Potency entry in experiment [1], in experiment [2], in experiment [3], in experiment [4] and in experiment [5] was “inactive” throughout.
Take `COC1=CC(=O)C[C@@H](C)[C@]12Oc1cc(OC)cc(OC)c1C2=O`: the Potency result in experiment [1], in experiment [2], in experiment [3], in experiment [4] and in experiment [5] was “inactive” each time.
Regarding `CCC(NC(=O)CC(NC(=O)C(CO)NC(=O)C(CC)NC(=O)c1ccc[nH]1)c1ccccc1)C(=O)O` (centres undefined), the Potency result in experiment [1], in experiment [2], in experiment [3], in experiment [4] and in experiment [5] was “inactive” throughout.
On to `O=C1[C@H](O[C@@H]2O[C@H](CO)[C@@H](O)[C@H](O)[C@H]2O)Oc2ccccc2N1O`, for which the Potency entry in experiment [1], in experiment [2], in experiment [3], in experiment [4] and in experiment [5] was “inactive” throughout.
Regarding `CC(=O)O[C@H]1[C@H](C)[C@@H](O)[C@H]2[C@@H]1C=C(C(=O)O)[C@H]1C[C@@H]3[C@H]([C@H]21)[C@H]1C(=O)O[C@@H]2CC[C@@]3(C)O[C@]1(O)[C@@H]2C`, the Potency entry in experiment [1], in experiment [2], in experiment [3], in experiment [4] and in experiment [5] was “inactive” each time.
Consider `CC(=O)c1c(C)cc(O[C@@H]2O[C@H](CO)[C@@H](O)[C@H](O)[C@H]2O)cc1O`, for which the Potency entry in experiment [1], in experiment [2], in experiment [3], in experiment [4] and in experiment [5] was “inactive” in each case.
Regarding `C/C1=C\C[C@H](O[C@@H]2O[C@H](CO)[C@@H](O)[C@H](O)[C@H]2O)/C(C)=C/[C@H]2OC(=O)[C@H](C)[C@@H]2CC1`, the Potency entry in experiment [1], in experiment [2], in experiment [3], in experiment [4] and in experiment [5] was “inactive” throughout.
Consider `CC(=O)OC[C@]1(O)[C@H]2[C@H](OC(=O)CC(C)C)OC=C(CO[C@@H]3O[C@H](CO)[C@@H](O)[C@H](O)[C@H]3O)[C@H]2C[C@@H]1O`, for which the Potency result in experiment [1], in experiment [2], in experiment [3], in experiment [4] and in experiment [5] was “inactive” each time.
With `C=C1C(OC(C)=O)C(=O)C2C(C)(C)C(OC(C)=O)CCC2(C)C1CC(OC(C)=O)/C(C)=C/COC(C)=O` (centres undefined), the Potency entry in experiment [1], in experiment [2], in experiment [3] and in experiment [5] was “inactive” in each case.
Consider `CC(/C=C/C1(O)C(C)CC(O)CC1(C)C)OC1OC(CO)C(O)C(O)C1O` (centres undefined), for which the Potency entry in experiment [1], in experiment [2], in experiment [3], in experiment [4] and in experiment [5] was “inactive” throughout.
For the molecule `COC(=O)C1C(CC(C)=O)C=CC(O)C12Oc1cc(C)cc(O)c1C2=O` (centres undefined), the Potency entry in experiment [1], in experiment [2], in experiment [3], in experiment [4] and in experiment [5] was “inactive” in each case.
`C[C@]1(OC(=O)/C=C/c2ccccc2)C[C@H](O)[C@]2(O)C=CO[C@@H](O[C@@H]3O[C@H](CO)[C@@H](O)[C@H](O)[C@H]3O)C12` (some centres undefined): the Potency entry in experiment [1], in experiment [2], in experiment [3] and in experiment [5] was “inactive” throughout.
`C/C=C/C=C/C(CC(=O)O)Nc1ccc(C=O)cc1` (centres undefined): the Potency result in experiment [1] and in experiment [2] was “inactive” each time. The Potency in experiment [6] is 4.74 µM (active).
For the molecule `C=C1CCC[C@]2(C)C[C@]3(O)OC(=O)C(C)=C3C[C@@H]12`, the Potency result in experiment [1], in experiment [2], in experiment [6], in experiment [4] and in experiment [5] was “inactive” throughout.
As to `CC1=C2[C@@H]([C@H](C)CC[C@H]2/C=C(\C)C(=O)O)[C@H](O)C1`, the Potency entry in experiment [1], in experiment [2], in experiment [6] and in experiment [4] was “inactive” in each case.
For `COC(=O)[C@@]1(O)C=CC[C@@H]2[C@@]3(C)C[C@@H](c4ccoc4)OC(=O)[C@H]3CC[C@]21C`, the Potency result in experiment [1], in experiment [2], in experiment [6], in experiment [4] and in experiment [5] was “inactive” in each case.
Consider `Cc1cc(O)cc(Oc2cc(C)c(C(=O)O)c(O)c2)c1`, for which the Potency result in experiment [1], in experiment [2] and in experiment [4] was “inactive” in each case. The Potency in experiment [6] was 3.36 µM (active).
For the molecule `O=S(=O)(NC1CCNCC1)c1cc(S(=O)(=O)c2ccccc2)ccc1C(F)(F)F`, the Potency entry in experiment [1], in experiment [2], in experiment [6], in experiment [4] and in experiment [5] was “inactive” throughout.
As to `COC(=O)CC[C@@H](C)[C@H]1CC[C@H]2[C@@H]3CC(=O)[C@H]4C[C@H](OC(C)=O)CC[C@]4(C)[C@H]3CC[C@]12C`, the Potency result in experiment [1], in experiment [2], in experiment [6], in experiment [4] and in experiment [5] was “inactive” throughout.
